# Laboratory results taken from PubChem BioAssay (Tox21).
# Records with an inconclusive call do not appear. Where a call stands in place of a potency, no number is given. Calls of active or inactive are those of the source. Calls come from the whole dose curve; as a rule, active = well fitted cell-killing curve with a large enough effect in the repeat runs; inconclusive = weak or mixed curves, or effect the other way; inactive = no such curve, though single readings can be large or run the other way.
# Experiment: qHTS assay to identify small molecule antagonists of the glucocorticoid receptor (GR) signaling pathway - cell viability counter screen (AID 720693); note: nearly all actives have a fitted effect of over 55% in size
# Conditions: GR-bla HeLa viability, CellTiter-Glo luminescence, 18 h, with 5 nM dexamethasone present; series mostly up to 58.5 µM
# Source text: National Center for Advancing Translational Sciences [NCATS]
# NIH Chemical Genomics Center [NCGC]
# U.S. Environmental Protection Agency [EPA]
# National Institutes of Environmental Health Sciences [NIEHS]
# National Toxicology Program [NTP]
# U.S. Food and Drug Administration [FDA]
# The Glucocorticoid receptor (GR) is one of the members of the nuclear receptor family of ligand-dependent transcription factors. GR plays a critical role in carbohydrate, protein and lipid metabolisms and programmed cell death. CellSensor GR-bla HeLa cell line (Invitrogen) contains a beta-lactamase reporter gene under the control of the glucocorticoid response element stably integrated into HeLa cells, a cervical cancer cell line that expresses glucocorticoid receptor. The activation of the reporter gene under culture conditions can be detected by fluorescence intensity. This cell line has been used to screen the Tox21 10K compound library and to identify the compounds that inhibit the GR signaling. The cytotoxicity of the Tox21 compound library against the GR-bla HeLa cell line was tested in parallel by measuring the cell viability using CellTiter-Glo assay in the same wells.
# Tox21 Assay Protocol Summary:
# The GR-bla HeLa cells were dispensed at 1500 cells/5 ul/well in 1536-well black wall/clear bottom plates using a Multidrop Combi (ThermoFisher Scientific, Waltham, MA) dispenser. After the assay plates were incubated at a 37 C/5% CO2 incubator for 4 hours, 23 nL of compounds dissolved in DMSO, positive controls or DMSO only was transferred to the assay plate by a pintool station (Kalypsys, San Diego, CA), followed by addition of 1 uL of dexamethasone (5 nM, final concentration in the well). The plates were incubated at 37 C for 18 hours. After 1 uL of LiveBLAzerTM B/G FRET substrate was added using a Flying Reagent Dispenser (Aurora Discovery, San Diego, CA), the plates were incubated at room temperature (RT) for 2 hours, and fluorescence intensity was measured by an Envision plate reader (PerkinElmer, Shelton, CT). After measurement of bla assay, 3 ul CellTiter-Glo (Promega, Madison, WI) was added to measure the cytotoxicity and the plates were then incubated at RT for 30 min. The luminescence was measured using a ViewLux (Perkin Elmer) plate reader.
Compound,Potency,"viability change, negative = cytotoxic"
COc1cccc2sc(N)nc12,inactive,
C=CCOCC(CO)(COCC=C)COCC=C,inactive,
CNC(=O)NC,inactive,
CC(=O)OCCCc1ccccc1,inactive,
c1ccc(CNc2ncnc3nc[nH]c23)cc1,inactive,
CCCCCCCCCCCCCC(=O)OC,inactive,
CC(=O)N(CC(O)CO)c1c(I)c(C(=O)NCC(O)CO)c(I)c(C(=O)NCC(O)CO)c1I (stereo not given),inactive,
COc1ccc(N=Nc2cc(C)c(N=Nc3ccc(S(=O)(=O)O)cc3)cc2OC)cc1,inactive,
C1=CCC(c2ccccc2)CC1 (stereo not given),inactive,
CN(C1CCCCC1)S(=O)(=O)c1ccccc1N,inactive,
C[C@H](CCC(=O)NCC(=O)O)[C@H]1CC[C@H]2[C@@H]3[C@H](O)C[C@@H]4C[C@H](O)CC[C@]4(C)[C@H]3C[C@H](O)[C@]12C,inactive,
C[N+](C)(C)CC(O)CCl (stereo not given),inactive,
Cc1cccc(C(=O)O)c1[N+](=O)[O-],inactive,
O=P(O)(O)OCC(O)CO (stereo not given),inactive,
Nc1cc(C(=O)O)ccc1Cl,inactive,
NC(Cc1c[nH]c2ccccc12)C(=O)O (stereo not given),inactive,
C=C(C)C(=O)OC,inactive,
CCOC(=O)C(C)(C)C,inactive,
CC(C)COC(=O)COc1ccc(Cl)cc1Cl,inactive,
Cc1ccccc1C,inactive,

Compound,Potency,"viability change, negative = cytotoxic"
O=CO,,-3.59% [at 7.04 µM] (inactive)
CC(=O)OC(C)c1ccccc1 (stereo not given),inactive,
CCCCC(CC)COC(=O)c1ccccc1 (stereo not given),inactive,
COCCOCCOCCOC,inactive,
CCN1CN(CC)CN(CC)C1,inactive,
Cc1ccccc1OCC1CO1 (stereo not given),inactive,
O=C(Oc1ccccc1C(=O)O)c1ccccc1O,inactive,
CN(C)CCCNCCC#N,inactive,
OC[C@@H](O)[C@H](O)[C@@H](O)[C@@H](O)CO,inactive,
CC(=O)Nc1ncc([N+](=O)[O-])s1,inactive,
O=C(O)c1ccccc1C(=O)Nc1ccc(S(=O)(=O)Nc2nccs2)cc1,inactive,
O=C(/C=C/c1ccccc1)NCCO,inactive,
CC(C)CCC(=O)CCC(C)C,inactive,
C=CC(C)(O)CC/C=C(\C)CC (stereo not given),inactive,
CO/N=C(/C(=O)N[C@@H]1C(=O)N2C(C(=O)O)=C(Cn3nnc(C)n3)CS[C@H]12)c1csc(N)n1,inactive,
Cc1nc([N+](=O)[O-])cn1-c1ccc([N+](=O)[O-])cc1,inactive,
Cc1nc(C)nc(N2C[C@@H](C)N(c3ccnc([C@@H](C)O)n3)[C@@H](C)C2)n1,inactive,
CCOc1ccc(NC(=O)OC(C)C)cc1OCC,inactive,
CCCCCCCCCCCCCCCCI,inactive,
C=C(C)[C@@H]1CC[C@@H](C)C[C@@H]1O,inactive,
